We go through 30 compounds from the supplement of paper PMC7669877.

± gives the uncertainty stated by the source.

The test system of this assay is Candidatus Liberibacter solanacearum in potato hairy roots. Nature of the assay: relative CLso titer (% of untreated control); higher = less inhibition of bacterial titer. The settings on record: 10 µM; 72 h. As for the experimental part:
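Primary screen of ~220 Spectrum collection (MicroSource) compounds at 10 µM (0.1% DMSO) on Candidatus Liberibacter solanacearum-infected potato hairy roots in multi-well plates (Gamborg B-5 medium, vacuum infiltrated, 21 °C, dark, 72 h). CLso titer was measured by qPCR of 16S rDNA normalised to potato RPL2 (2^-ddCq), pairwise-standardised against untreated controls, averaged over two biological replicates and expressed as % of untreated.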
On to `O=C(O)CCCO`, for which the “relative CLso titer” value came to 127 ± 31%.
For `CCCCCCCCCCCCCCCC[n+]1ccccc1` the value was 136 ± 72%; for `CO[C@]12C[C@@H](COC(=O)c3cncc(Br)c3)CN(C)[C@@H]1Cc1cn(C)c3cccc2c13`, 135 ± 20%; for `CN[C@@H](C)[C@@H](O)c1ccccc1`, 98.4 ± 3.8%.
Next, `NC(=O)CN1CCCC1=O`: 123 ± 35%.
For `Fc1ccc(Oc2ccnc3cc(Cl)cc(Cl)c23)cc1` the value was 85.4 ± 20%; for `C[C@@H]1O[C@@H](O[C@H]2C[C@@H](O)[C@]3(CO)[C@H]4[C@H](O)C[C@]5(C)[C@@H](C6=CC(=O)OC6)CC[C@]5(O)[C@@H]4CC[C@]3(O)C2)[C@H](O)[C@H](O)[C@H]1O`, 85.6 ± 47%; for `CC(=O)O[C@H]1C[C@H](O[C@H]2[C@@H](O)C[C@H](O[C@H]3[C@@H](O)C[C@H](O[C@H]4CC[C@@]5(C)[C@H](CC[C@@H]6[C@@H]5C[C@@H](O)[C@]5(C)[C@@H](C7=CC(=O)OC7)CC[C@]65O)C4)O[C@@H]3C)O[C@@H]2C)O[C@H](C)[C@H]1O[C@@H]1O[C@H](CO)[C@@H](O)[C@H](O)[C@H]1O`, 118 ± 37%.
For `[O-][n+]1ccccc1[S-].[O-][n+]1ccccc1[S-].[Zn+2]`, the “relative CLso titer” value came out at 64.7 ± 4.9%.
As for `O=P1(N(CCCl)CCCl)NCCCO1` (stereo not given), the “relative CLso titer” value is 39.8 ± 6.9%.
Next, `O=C1CCO1`: 103 ± 58%.
Next, `C[C@@H]1C[C@@H]([C@H](O)CC2CC(=O)NC(=O)C2)C(=O)[C@@H](C)C1`: 214 ± 43%; `c1ccc2c(c1)sc1ccccc12`: 193 ± 4.5%.
On to `O=C(O)CCCc1ccc(N(CCCl)CCCl)cc1`, for which the “relative CLso titer” value stood at 111 ± 11%.
Next, `CCC(=O)O[C@H]1CC[C@H]2[C@@H]3CCC4=CC(=O)CC[C@]4(C)[C@H]3CC[C@]12C`: 83.1 ± 2.9%; `C[N+]12CCC(CC1)C(OC(=O)C(O)(c1ccccc1)c1ccccc1)C2` (stereo not given): 57.1 ± 5%; `Cc1cc(O)ccc1Cl`: 45.9 ± 1.8%.
As to `CN1C[C@H](C(=O)N[C@]2(C)O[C@@]3(O)[C@@H]4CCCN4C(=O)[C@H](Cc4ccccc4)N3C2=O)C[C@@H]2c3cccc4[nH]cc(c34)C[C@H]21`, the “relative CLso titer” value turned out to be 107 ± 46%.
Next, `CC[C@H]1CN2CCc3cc(OC)c(OC)cc3[C@@H]2C[C@@H]1C[C@H]1NCCc2cc(OC)c(OC)cc21`: 117 ± 28%.
For `CC(C)C[C@H]1C(=O)N2CCC[C@H]2[C@]2(O)O[C@](NC(=O)[C@@H]3C=C4c5cccc6[nH]c(Br)c(c56)C[C@H]4N(C)C3)(C(C)C)C(=O)N12` the value was 76.9 ± 25%.
With `C[C@]12CC[C@H]3[C@@H](CCC4=CC(=O)CC[C@@]43C)[C@@H]1CC[C@@H]2O`, the “relative CLso titer” value came out at 119 ± 11%.
Next, `N.N.[Cl][Pt][Cl]`: 76.7 ± 6.9%; `CCCC(C)(COC(N)=O)COC(=O)NC(C)C` (stereo not given): 92.4 ± 17%; `Cc1ccc(O)cc1.Cc1cccc(O)c1.Cc1ccccc1O`: 70.4 ± 30%.
Next, `COc1ccc2c(c1)[C@]13CCCC[C@@H]1[C@H](C2)N(C)CC3`: 539 ± 330%; `O=c1[nH]c2ccccc2n1CCCN1CCC(n2c(=O)[nH]c3cc(Cl)ccc32)CC1`: 126 ± 28%.
Next, `COc1cc2c(c(OC)c1OC)-c1ccc(OC)c(=O)cc1[C@@H](NC(C)=O)CC2`: 47.6 ± 2.7%.
As to `Cc1cccc(C)c1NC1=NCCCS1`, the “relative CLso titer” value stood at 91.4 ± 17%.
For `CNC(C)[C@H](O)c1ccccc1` (stereo not given in full) the value was 160 ± 24%; for `O=c1[nH]c2ccccc2n1C1CCN(CCCC(c2ccc(F)cc2)c2ccc(F)cc2)CC1`, 135 ± 2%.
